This passage reports red/green cell ratio (normalised), normalised cell number and luciferase signal results from PubChem BioAssay.

Experiment [1] is described as follows: differential killing of epithelial or mesenchymal cells, primary screen, imaging, PC-3E GFP, TEM4-18 mCherry, co-culture (AID 1345086;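 active = compounds killing one labelled cell type while sparing the other, by normalised counts and ratio limits, not self-fluorescent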;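 as to all read-outs here: cells exposed to compound for 72 h before imaging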;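 as to red/green cell ratio (normalised): normalised mesenchymal count divided by normalised epithelial count so high means epithelial killing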). The conditions noted are these: imaging cell counts, at 1 µM; for red/green cell ratio (normalised): actives lie on both sides, counts scaled to control wells, 1 = unselective.
Experiment [2] concerns the target Mitogen-activated protein kinase 7 (Homo sapiens) (UniProt Q13164). Kind of experiment: ERK5 transactivation activators in reporter cells, primary screen, cell-based, HTS (AID 1508626).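 Also: luciferase driven by Gal4-ERK5 fusion binding five Gal4 sites before minimal TATA.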 The conditions noted are these: HeLa Gal4-ERK5 transactivation, 18 h, at 5 µM, stronger effect = higher value.
[3] abbreviates: measured here: epithelial PC-3E GFP cell survival.
Where [4] appears, read: measured here: mesenchymal TEM4-18 mCherry cell survival.

Structures are written as SMILES. The source made the active and inactive calls.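 The calls were made as follows, unless noted: active = luciferase signal above three times the same-plate solvent-only control wells; inactive = the rest.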

Sequence of Mitogen-activated protein kinase 7 (Homo sapiens) (Q13164 whole entry, looked up, the tested form may be a part): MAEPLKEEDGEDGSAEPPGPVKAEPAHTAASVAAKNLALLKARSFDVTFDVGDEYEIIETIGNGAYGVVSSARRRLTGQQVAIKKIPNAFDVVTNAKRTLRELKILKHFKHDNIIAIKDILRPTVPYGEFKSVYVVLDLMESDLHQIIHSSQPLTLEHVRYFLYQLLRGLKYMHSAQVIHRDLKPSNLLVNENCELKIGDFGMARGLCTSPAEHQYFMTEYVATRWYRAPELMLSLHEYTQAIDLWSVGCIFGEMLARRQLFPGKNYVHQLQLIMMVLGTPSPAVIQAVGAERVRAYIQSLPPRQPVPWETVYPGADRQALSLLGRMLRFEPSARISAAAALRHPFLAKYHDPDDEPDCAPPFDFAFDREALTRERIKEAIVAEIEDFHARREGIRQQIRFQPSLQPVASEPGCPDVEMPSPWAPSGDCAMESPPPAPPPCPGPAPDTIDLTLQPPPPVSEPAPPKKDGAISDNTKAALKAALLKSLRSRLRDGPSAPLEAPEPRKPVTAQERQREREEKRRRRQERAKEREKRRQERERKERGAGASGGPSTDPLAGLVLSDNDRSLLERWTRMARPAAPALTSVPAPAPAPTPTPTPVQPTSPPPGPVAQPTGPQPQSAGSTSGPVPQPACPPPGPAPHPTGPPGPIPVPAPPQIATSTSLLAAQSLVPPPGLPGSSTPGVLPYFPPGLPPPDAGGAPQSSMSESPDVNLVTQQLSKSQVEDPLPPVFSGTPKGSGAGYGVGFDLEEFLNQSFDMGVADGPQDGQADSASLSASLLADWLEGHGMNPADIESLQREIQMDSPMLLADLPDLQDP

Take `OC[C@H]1O[C@@H](O[C@H]2[C@H](O)[C@@H](O)[C@@H](O)O[C@@H]2CO)[C@H](O)[C@@H](O)[C@@H]1O`: in experiment [1], the red/green cell ratio (normalised) was 1.17 (inactive). In addition, the results for the normalised cell number in experiment [1] (setting [3]) and in experiment [1] (setting [4]) were 0.89 and 1.04, respectively. Besides, the luciferase signal in experiment [2] is 32 AU (inactive).

With `COc1ccc([C@@H](C)C(=O)c2ccc(O)cc2O)cc1`, in experiment [1], the red/green cell ratio (normalised) is 1.1 (inactive). Moreover, the results for the normalised cell number in experiment [1] (setting [3]) and in experiment [1] (setting [4]) were 0.96 and 1.05, respectively. The luciferase signal in experiment [2] is 20 AU (inactive).

On to `CN(C)CC(=O)OC[C@@H](O)[C@@H](O)[C@H](O)[C@@H](O)C(=O)O`, for which the red/green cell ratio (normalised) in experiment [1] is 1.02 (inactive). For the same compound, the normalised cell number came out at 1.08 in experiment [1] (setting [3]) and 1.1 in experiment [1] (setting [4]). In addition, the luciferase signal in experiment [2] was 36 AU (inactive).

Take `COc1cc(OC)c(C(C)=O)c(O)c1C`: the red/green cell ratio (normalised) in experiment [1] was 0.96 (inactive). The normalised cell number was 0.98 in experiment [1] (setting [3]) and 0.94 in experiment [1] (setting [4]). The luciferase signal in experiment [2] is 32 AU (inactive).

Turning to `COc1ccc(-c2oc3cc(OC)c(OC)c(OC)c3c(=O)c2OC)cc1OC`, the red/green cell ratio (normalised) in experiment [1] is 1.2 (inactive). Besides, the normalised cell number turned out to be 0.9 in experiment [1] (setting [3]) and 1.08 in experiment [1] (setting [4]). Besides, the luciferase signal in experiment [2] was 32 AU (inactive).

For `C/C1=C/CC(C)(C)/C=C/C/C(C)=C/CC1`, in experiment [1], the red/green cell ratio (normalised) is 0.95 (inactive). Further, the normalised cell number in experiment [1] (setting [3]) was found to be 1.06; in experiment [1] (setting [4]) it was 1.01. For the same compound, in experiment [2], the luciferase signal is 60 AU (inactive).

As to `COc1ccc(-c2coc3cc(O)ccc3c2=O)c(OC)c1`, the red/green cell ratio (normalised) in experiment [1] was 1.02 (inactive). In addition, the normalised cell number in experiment [1] (setting [3]) is 1.07; in experiment [1] (setting [4]), 1.08. Further, the luciferase signal in experiment [2] is 60 AU (inactive).

Consider `COc1cc(O)c(C(=O)/C=C/c2ccc(O)c(OC)c2)c(OC)c1`, for which the red/green cell ratio (normalised) in experiment [1] is 0.93 (inactive). Moreover, the values for the normalised cell number in experiment [1] (setting [3]) and in experiment [1] (setting [4]) were 1.1 and 1.02, respectively. Further, the luciferase signal in experiment [2] was 60 AU (inactive).

For `COc1cc(O)c(C(=O)/C=C/c2ccc(OC)c(O)c2)c(OC)c1`, the red/green cell ratio (normalised) in experiment [1] was 1.01 (inactive). Also, the normalised cell number came out at 0.89 in experiment [1] (setting [3]) and 0.9 in experiment [1] (setting [4]). The luciferase signal in experiment [2] was 84 AU (inactive).

With `C#CCCCCCCCCCCCc1ccco1`, the red/green cell ratio (normalised) in experiment [1] is 0.97 (inactive). Also, the normalised cell number in experiment [1] (setting [3]) turned out to be 1.01; in experiment [1] (setting [4]), 0.98. Besides, the luciferase signal in experiment [2] is 148 AU (inactive).

Take `CC(CCC(=O)O)[C@H]1CCC2C3C[C@H](O)[C@@H]4C[C@H](O)CC[C@]4(C)C3CC[C@@]21C` (some centres not stated): in experiment [1], the red/green cell ratio (normalised) was 0.83 (inactive). For the same compound, the results for the normalised cell number in experiment [1] (setting [3]) and in experiment [1] (setting [4]) were 1.24 and 1.03, respectively. Moreover, in experiment [2], the luciferase signal is 60 AU (inactive).

As for `CC(=O)OCC(=O)[C@@]1(O)CCC2C3CCC4=CC(=O)C=C[C@]4(C)[C@@]3(F)[C@@H](O)C[C@@]21C` (some centres not stated), the red/green cell ratio (normalised) in experiment [1] was 0.75 (inactive). The normalised cell number in experiment [1] (setting [3]) was determined as 1.27; in experiment [1] (setting [4]) it was 0.95. Further, the luciferase signal in experiment [2] is 76 AU (inactive).

As for `CC(C)(N=NC(C)(C)C(=N)N)C(=N)N`, the red/green cell ratio (normalised) in experiment [1] is 1.04 (inactive). Also, the values for the normalised cell number in experiment [1] (setting [3]) and in experiment [1] (setting [4]) were 1.17 and 1.22, respectively. In experiment [2], the luciferase signal is 20 AU (inactive).

`O=C(NC1CCCCC1)NC1CCCCC1`: the red/green cell ratio (normalised) in experiment [1] was 0.92 (inactive). For the same compound, the normalised cell number in experiment [1] (setting [3]) was determined as 1.15; in experiment [1] (setting [4]), 1.06. For the same compound, the luciferase signal in experiment [2] was 60 AU (inactive).

Turning to `CCCCCCCCCCCCCCCC(=O)OCC(O)CO` (configuration not stated), the red/green cell ratio (normalised) in experiment [1] was 0.84 (inactive). Moreover, the normalised cell number in experiment [1] (setting [3]) came out at 1.14; in experiment [1] (setting [4]) it was 0.96. Moreover, the luciferase signal in experiment [2] is 72 AU (inactive).

As for `COc1ccc2c(c1)OCC(Cc1ccc(O)c(OC)c1)C2=O` (configuration not stated), in experiment [1], the red/green cell ratio (normalised) is 0.93 (inactive). Also, the normalised cell number in experiment [1] (setting [3]) worked out at 1.04; in experiment [1] (setting [4]) it was 0.96. Besides, the luciferase signal in experiment [2] is 84 AU (inactive).

In the case of `C=CCCCCCCCCCCCc1ccco1`, the red/green cell ratio (normalised) in experiment [1] was 1.12 (inactive). For the same compound, the normalised cell number in experiment [1] (setting [3]) worked out at 0.9; in experiment [1] (setting [4]), 1.01. Also, in experiment [2], the luciferase signal is 112 AU (inactive).

As to `Cc1cc(O)c(C=O)c2c1C(=O)Oc1c(COC(=O)/C=C/C(=O)O)c(O)c(C(=O)O)c(C)c1O2`, the red/green cell ratio (normalised) in experiment [1] is 1.12 (inactive). Also, the normalised cell number in experiment [1] (setting [3]) was found to be 1.12; in experiment [1] (setting [4]) it was 1.25. The luciferase signal in experiment [2] is 16 AU (inactive).
